# NALP1 yeast inh – NALP1 inflammasome inhibitors in reconstituted yeast, colorimetric, S. cerevisiae, triplicate retest; S. cerevisiae NALP1/ASC/caspase-1 growth, X-gal OD620, 72 h; inhibition, % at 10 µM; 280,000 compounds, 0.61% hits; in the data active means inhibition mostly above about 24%, no sharp cut-off; inactive means mostly below about 32%
# V-ATPase pH – regulators of yeast V-ATPase proton pumping, primary screen, pHLuorin cytosolic pH fluorescence; S. cerevisiae; response, % at 10 µM; 350,000 compounds, 0.37% hits; AID 504577, 2011; in the data active means response mostly above about 7.3%, no sharp cut-off; inactive means mostly below about 5.4%; further: actives read high
# tim10-1 inh – growth inhibitors of tim10-1 mutant yeast, primary screen, luminescence, uHTS; AID 463190, 2010; inhibition, % at 20 µM; S. cerevisiae tim10-1 ts strain growth, BacTiter-Glo, 24 h; 330,000 compounds, 2.2% hits;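 active means inhibition of at least 40%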;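 further: mutant grown at 25 °C; 0% = DMSO wells with yeast and 100% = wells holding no yeast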
# TIM10 inh – growth inhibitors of isogenic TIM10 control yeast, primary screen, counter-screen for tim10-1 yeast inhibitor project, luminescence, uHTS; S. cerevisiae TIM10 strain growth, BacTiter-Glo luminescence, 24 h; inhibition, % at 10 µM; 330,000 compounds, 1.4% hits; AID 463195, 2010;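 active means inhibition of 40% or more at the single tested concentration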;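 further: wild-type TIM10 isogenic control strain grown at permissive 25 °C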
# tim23-1 inh – growth inhibitors of tim23-1 mutant yeast, primary screen, luminescence, uHTS | 330,000 compounds, 1.3% hits | S. cerevisiae tim23-1 growth, BacTiter-Glo luminescence, 24 h | AID 463212, 2010 | inhibition, % at 20 µM;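 active means growth inhibition of the mutant yeast at or above 50%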;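 further: temperature-sensitive mutant grown at 25 °C; plate controls were DMSO-treated mutant yeast for no effect and medium wells lacking yeast for full effect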
# NLRP3 yeast inh – NALP3 inflammasome inhibitors in reconstituted yeast, primary screen, luminescence, uHTS. inhibition, % at 10 µM. 330,000 compounds, 0.39% hits. Yeast reconstituted NLRP3/ASC/caspase-1, beta-gal luminescence, 24 h;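 active means inhibition of 50% or more; inactive means inhibition below 50%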;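 further: plate controls were induced DMSO wells for no effect and uninduced yeast grown without galactose for full effect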
# tim10 confirm – growth inhibitors of wild-type TIM10 yeast, confirmation, counter-screen for tim10-1 synthetic lethality project, single concentration, luminescence, S. cerevisiae | inhibition, % at 10 µM | shares compounds with TIM10 inh | S. cerevisiae tim10 strain growth, BacTiter-Glo luminescence, 24 h | AID 463215, 2010 | 4,600 compounds, 63% hits;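 active means inhibition of yeast growth at or above a set limit in either of two replicates at 10 µM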;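 further: this counterscreen used the strain with wild-type TIM10; 0% = yeast with DMSO and 100% = medium wells lacking yeast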
# * = called active by the depositor; . = not tested or not shown. Compounds with a hit are over-represented: about 4.2% of the library has one in this group of screens.
SMILES,NALP1 yeast inh,V-ATPase pH,tim10-1 inh,TIM10 inh,tim23-1 inh,NLRP3 yeast inh,tim10 confirm
Cc1nn(-c2ccccc2)c(C)c1Cc1ccc(O)cc1,10,-2,23,3,40,36,.
NC(=S)NNC(=O)Nc1cccc(Cl)c1,23,0,-2,3,5,6,.
CC(=O)Nc1sc2c(c1-c1nc3ccccc3s1)CN(C(C)C)CC2,.,0,12,65*,43,5,19
Cc1ccc(-c2onc3ccc(C(=O)/C=C/N(C)C)cc23)cc1,-1,-2,36,22,27,2,.
O=C(O)CSc1nc2ccccc2n1C1CCCCC1,26,-3,-6,-9,3,-3,.
O=C(O)c1ccccc1C(=O)NNc1ccc(Cl)cc1,19,1,26,46*,8,2,30*
O=C(/C=C/c1ccccc1)NNc1ccc(Cl)cc1,7,-3,-19,44*,8,31,48*
CCCCc1ccc(-n2c(Cc3cccs3)n[nH]c2=S)cc1,-7,-3,37,52*,47,19,36*
O=C(CN(C1CCCCC1)S(=O)(=O)c1ccc(F)cc1)NCC1CCCO1 (configuration not stated),.,1,.,.,.,.,.
O=C(CCSc1nc(-c2ccco2)cc(C(F)(F)F)n1)N1CCN(c2ccccn2)CC1,29,-4,36,40*,33,13,32*
CC(C)c1onc(C(=O)NCc2ccccc2)c1[N+](=O)[O-],44,0,19,4,12,14,.
COc1ccc(CC2S/C(=N/N=C/c3ccccc3O)NC2=O)cc1 (configuration not stated),.,0,18,15,20,-7,.
O=C(Nc1ccccc1O)c1ccccc1O,15,-4,-7,14,1,7,.
O=C(Nc1ccc(-c2cn3ccsc3n2)cc1)C1CC1,2,9,17,57*,9,8,26
CC1=CC(=C(C#N)C#N)C=C(C)N1CCN1CCN(C(=O)Nc2cccc(Cl)c2)CC1,13,-1,14,-1,-12,17,.
O=C(/C=C/c1ccc(O)c(O)c1)c1ccccc1O,-18,4,33,42*,27,14,11
CC1CCC(C(C)C)C(OC(=O)Cn2c(-c3ccc(Br)cc3)[n+](C)c3ccccc32)C1 (configuration not stated),-15,1,17,1,23,3,.
N/C(=N\OC(=O)c1cccc2ccccc12)c1ccccn1,9,-1,22,55*,49,22,55*
Cc1cccc(-n2c(-c3csc(C(C)C)c3)n[nH]c2=S)c1,15,0,31,42*,43,21,30
O=C(NC12CC3CC(CC(C3)C1)C2)c1ccc(-c2ccc(Br)cc2)o1,27,-4,30,49*,26,-6,54*
N=c1c(C(=O)NC2CCCC2)cc2c(=O)n3ccccc3nc2n1C1CCCCC1,11,-1,1,4,-5,15,.
Nc1nc2ccccc2n1/N=C/c1ccc(Br)cc1,-7,2,19,44*,36,18,30
Cc1cccc(NC(=O)C2CCCN2C(=O)Oc2ccccc2)c1C (configuration not stated),-4,1,10,4,13,15,.

# Assay outcomes from PubChem.
